The results in this text go back to ChEMBL document CHEMBL3988442, “University of Dundee, Small-Polar-MMV Screening Library” (2021).

SMILES strings stand for the structures. Out of some 69,000 compounds screened, about 1,000 (1.4%) showed an effect of 50% or more. This excerpt belongs to a sample that is enriched for strong results.

The test system of this test is Leishmania donovani. As to the kind of experiment: Leishmania intramacrophage assay. It counts as functional, organism-based. Details: scale not given: in the data most compounds retested in dose-response had high values.

On to `Cc1nn(C)c(N2CCOCC2)c1CNC1CCS(=O)(=O)C1` (stereo not given), for which the “Percent Effect” value (30.3 µM, […]) is 15.34%. On to `CCCc1cc(CNC2CCN(c3nc4ccccc4s3)CC2)on1`, for which, for the setting “30.3 µM, […]”, the “Percent Effect” value is 35.92%.

Turning to `CNC(=O)N1CC[C@H]2N(C)CC[C@@]2(C(=O)Nc2ccccc2)CC1`, the “Percent Effect” value (30 µM, 30.03 µM) was 11.56%. For `Cn1cc(C2CC(=O)NC23CCN(C(=O)Cc2ccccn2)CC3)cn1.O=C(O)C(F)(F)F` (stereo not given), the “Percent Effect” value (30.3 µM, […]) came out at 2.376%. On the same count and under the same terms, to `Cc1cc(C)cc(OCn2ccc(C(=O)O)n2)c1` belongs 36.81%; to `Cc1nc(-c2cccc(N3CCC(N[C@@H]4CCOC4)CC3)c2)cs1`, -5.486%; to `CO[C@H]1CN(C(=O)c2cccnc2)[C@@H]2CCCO[C@H]12.O=C(O)C(F)(F)F`, 4.595%. Still for that read-out and setting: as for `CO[C@@H]1CCN(C(=O)c2cc(C)on2)C[C@@H]1Cc1ccccc1`, the figure is 52.23%; as for `COC(=O)CCCC(=O)N(C)CC1Cc2ccccc2CN1C` (stereo not given), 11.82%; as for `CCn1c(N)nc2cc(C(=O)N3Cc4ccccc4C3)cnc21`, 1.909%. `Cc1ccccc1CC(=O)N(C)C1CCCC1`: the “Percent Effect” value (30 µM, 30.03 µM) is listed as -4.753%. `O=c1[nH]ncc(NCCOc2ccc3c(c2)OCO3)c1Cl`: where the note is “30.3 µM, […]”, the “Percent Effect” value was 33.23%. Consider `CO[C@H]1[C@@H]2CC[C@H]1CN(c1nc(C)nc3ccsc13)C2`, for which, under “30.3 µM, […]”, the “Percent Effect” value is given as 34.92%. Same read-out and setting: as for `Cn1ccc(NC(=O)Cc2ccccc2F)n1`, the figure is -10.05%; as for `O=C(O)C(F)(F)F.O=C([C@H]1COC[C@H]2CN(c3ncc(F)cn3)C[C@H]21)N1CCOCC1`, 11.96%.

In the case of `CCn1nccc1CN(C)C(=O)Cn1cc2c(n1)c(C)nn2CC`, the “Percent Effect” value (30.3 µM, […]) came to 72.98%.

For `CNC(=O)N1CC[C@@H]2CN(Cc3cccc(Cl)c3)S(=O)(=O)[C@@H]2CC1`, for the setting “30.3 µM, […]”, the “Percent Effect” value was found to be 7.409%. The same measure, in the same setting: to `Cc1noc([C@H]2C[C@H]3CN(C(=O)C4CCOCC4)CC[C@@H]3O2)n1` belongs 60.92%; to `CCc1nnc(CNC2CCN(c3ncnc4c(C)csc34)CC2)s1`, 52.55%; to `CO[C@@H]1CO[C@@]2(CCCN(Cc3nc(C)cs3)C2)C1.O=C(O)C(F)(F)F`, 100.6%. The same measure, in the same setting: as for `COc1ccccc1NCC(=O)NCc1scnc1C`, the figure is 29.29%; as for `CCc1nc(NC2CC(=O)N(CC3CCCCC3)C2)ncc1C` (stereo not given), 15.64%. Same read-out and setting: as for `Cn1cc(C2CN(C(=O)Cc3coc(-c4ccccc4)n3)CCO2)cn1` (stereo not given), the figure is 1.481%.

With `COc1ccccc1CCN(C)C(=O)NC(C)c1nncn1C` (stereo not given), the “Percent Effect” value (30 µM, 30.03 µM) is listed as 13.36%. For `COc1cc(CN2CCC(COCc3ccccc3)CC2)cc(OC)c1`, the “Percent Effect” value (30.3 µM, […]) is 11.79%.

For the compound `CCc1ccc(Cn2nccc2NC(=O)C2CCS(=O)(=O)C2)cc1` (stereo not given), the “Percent Effect” value (30.3 µM, […]) was determined as 28.09%. Still for that read-out and setting: to `COc1ccc(-c2nnc([C@H]3CCN(C4CCC4)C3)o2)cc1` belongs 5.132%.

With `O=C(c1ccc(Cn2ccccc2=O)o1)N1CCSCC1`, the “Percent Effect” value (30 µM) came to 34.1%. For `Cc1nc2c(c(NCc3ccc(-c4ccccn4)s3)n1)CCNCC2`, the “Percent Effect” value (30.3 µM, […]) is 74.83%. Same read-out and setting: as for `c1ccc(-c2nc3c(c(NCCn4ccnn4)n2)CCNCC3)nc1`, the figure is 12.83%; as for `Cc1nc2c(c(NCc3nc4ccccc4s3)n1)CCNCC2`, 11.81%. The same measure, in the same setting: as for `Cc1nc2c(c(NCc3cc4ccccc4s3)n1)CCNCC2`, the figure is 99.76%; as for `Cc1nc2c(c(NCC3Cc4ccccc4CN3C)n1)CCNCC2` (stereo not given), 11.22%. Still for that read-out and setting: as for `Cc1nc2c(c(NCC(O)c3ccccc3Cl)n1)CCNCC2` (stereo not given), the figure is 52.68%; as for `c1ccc(-c2nc3c(c(NCCn4cccc4)n2)CCNCC3)nc1`, 4.707%.

As to `Cc1nc2c(c(NCC(c3ccccc3C)N(C)C)n1)CCNC2` (stereo not given), the “Percent Effect” value (30.3 µM, […]) came out at 37.15%. Same read-out and setting: as for `Cc1nc2c(c(NC3CCN(Cc4ccccc4)CC3)n1)CCNCC2`, the figure is 8.424%; as for `COC[C@@]12CCC[C@@H]1CN(C(=O)CN(C)C)C2.O=C(O)C(F)(F)F`, 2.882%.

`CCc1cnc(CCNC(C)CC(=O)Nc2cccc(C)c2C)s1` (stereo not given): the “Percent Effect” value (30.3 µM, […]) came out at 0.8494%. With `COCC1CN(Cc2cccc(C#N)c2)Cc2nccn2C1` (stereo not given), the “Percent Effect” value (30.3 µM, […]) was determined as 20.19%. For `CNC[C@H]1CC[C@H](c2cc(CN(C)S(=O)(=O)N(C)C)n(C)n2)CC1.Cl`, the “Percent Effect” value (30.3 µM, […]) turned out to be 29.88%. Still for that read-out and setting: to `COCC1CC2(CCN(C(=O)c3ccc(C)nc3)CC2)CO1.O=C(O)C(F)(F)F` (stereo not given) belongs 25.55%. On to `CN(C)[C@@H]1CCN(C(=O)NC2CCCC2)[C@H]1Cc1cnn(C)c1.O=C(O)C(F)(F)F`, for which the “Percent Effect” value (30 µM, 30.03 µM) was determined as 11.61%. Regarding `Cc1cc(N2CCC(c3nccn3Cc3cscn3)CC2)ccn1`, the “Percent Effect” value (30.3 µM, […]) is -14.56%. As to `Cc1cnn(CC(C)NCc2nc(-c3ccccn3)no2)c1` (stereo not given), the “Percent Effect” value (30.3 µM, […]) turned out to be 2.286%. `CN(C)S(=O)(=O)NCc1nc(-c2cccc(F)c2)c(-c2ccccn2)[nH]1`: under “30.3 µM, […]”, the “Percent Effect” value amounted to 3.232%.

Turning to `COCC(C)NCc1nc(-c2ccc(C)cc2)c(-c2ccccn2)[nH]1` (stereo not given), under “30.3 µM, […]”, the “Percent Effect” value worked out at 71.58%. The same measure, in the same setting: to `Cc1ccc(-c2nc(CNC(C)CCO)[nH]c2-c2ccccn2)cc1` (stereo not given) belongs 67.9%; to `Cc1ccc(-c2nc(CNS(=O)(=O)N(C)C)[nH]c2-c2ccccn2)cc1`, 30.48%. Still for that read-out and setting: to `COCc1ccc(C(=O)N2CCOCC2c2ccc(C)o2)cc1` (stereo not given) belongs 18.1%. The same measure, in the same setting: to `O=C(O)C(F)(F)F.c1ccc(C[C@H]2CN(C3CCOCC3)CC[C@H]2OCC2CC2)cc1` belongs 14.89%. For the compound `O=C(COc1coc(CN2CCCCCC2)cc1=O)c1ccccc1`, where the note is “30 µM, 30.03 µM”, the “Percent Effect” value was determined as 12.38%. As to `Cc1cc(C)c2c(NCC3(O)CCCCC3)ncnc2n1`, the “Percent Effect” value (30.3 µM, […]) is on record as -4.66%. The same measure, in the same setting: to `CC(c1c(F)cccc1F)N1CCN(Cc2nccn2C)CC1` (stereo not given) belongs 28.44%.

In the case of `O=C(N1CCCC1)N1CCc2ncnc(C3CCOC3)c2CC1` (stereo not given), the “Percent Effect” value (30 µM, 30.03 µM) is -0.6847%.

`CN(Cc1cc2cc(F)ccc2[nH]1)C(=O)C1CC(=O)N(C(C)(C)C)C1` (stereo not given): the “Percent Effect” value (30.3 µM, […]) is 55.15%. On the same count and under the same terms, to `CN(Cc1cc2cc(F)ccc2[nH]1)C(=O)C1CC(=O)N(C2CC2)C1` (stereo not given) belongs 14.52%; to `CCN1CC(C(=O)N(C)Cc2cc3cc(F)ccc3[nH]2)CC1=O` (stereo not given), 16.63%; to `COC(=O)c1ccc(F)c(Cn2nc(C)cc2C)c1`, 38.02%. Take `O=S(=O)(NC(CO)Cc1c[nH]c2ccccc12)c1cncc(F)c1` (stereo not given): the “Percent Effect” value (30.3 µM, […]) is recorded as 19.78%. The same measure, in the same setting: as for `Cc1ccc(C(=O)N2CCc3c(COCC4CC4)cncc3C2)o1`, the figure is -21.23%; as for `COCc1nc(CNc2cccc(-c3nc(C)c(C)o3)c2)cs1`, 3.012%.

Take `COCc1nc(CNc2cccc(-c3csc(C)n3)c2)cs1`: the “Percent Effect” value (30.3 µM, […]) is -17.78%. Take `COCc1nc(CNc2cccc(-c3ncon3)c2)cs1`: the “Percent Effect” value (30.3 µM, […]) is 70.63%.

`N#Cc1nccnc1NC1CCN(c2ccccc2Br)C1` (stereo not given): the “Percent Effect” value (30.3 µM, […]) was -7.134%.
